The supplement of paper PMC8975748
Where a name gives a salt, the structure may show the parent alone. ± gives the standard deviation of the averaged measurements.

test system: Saccharomyces cerevisiae BY4741 SeMeCo community; assay: mean cell size (pixel area) (pixels); higher = larger cells; conditions: 10 µM; 24 h; SM minimal medium
Outline: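 In this assay, mean cell pixel area per well was obtained from automated confocal images of paraformaldehyde-fixed yeast analysed in Harmony. The cells were a Saccharomyces cerevisiae BY4741 community with four plasmids, each complementing one auxotrophy and carrying a fluorescent marker, grown for 24 h in SM medium with drug at a final 10 µM in 384-well plates. Values are averaged across 3 replicates. Same SeMeCo high-content imaging drug screen: Selleck FDA-approved drugs at 10 µM, 24 h in SM medium, 384-well plates, 3 replicates.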

Row | Structure (SMILES) | mean cell size
1 | C=C(C)[C@H]1Cc2c(ccc3c2O[C@@H]2COc4cc(OC)c(OC)cc4[C@@H]2C3=O)O1 [Rotenone (Barbasco)] | 12.67 ± 0.1
2 | COc1ccc2c3c([nH]c2c1)C(C)=NCC3 [Harmaline] | 12.4 ± 0.34
3 | COC(=O)C1=CCCN(C)C1 [Arecoline HBr] | 12.4 ± 0.29
4 | CCCN1C[C@H](CSC)C[C@@H]2c3cccc4[nH]cc(c34)C[C@H]21 [Pergolide Mesylate] | 12.4 ± 0.25
5 | C[N+]1(C)[C@@H]2C[C@@H](OC(=O)[C@H](CO)c3ccccc3)C[C@H]1[C@@H]1O[C@@H]12 [Methscopolamine] | 12.49 ± 0.031
6 | CN1[C@@H]2CC[C@H]1C[C@@H](OC(=O)[C@H](CO)c1ccccc1)C2 [Hyoscyamine] | 12.27 ± 0.064
7 | CN1C(=O)COc2c(C(=O)NC3CN4CCC3CC4)cc(Cl)cc21 (stereo not given) [Azasetron HCl] | 12 ± 0.075
8 | C=C[C@H]1CN2CC[C@H]1C[C@H]2[C@H](O)c1ccnc2ccccc12 [Cinchonidine] | 12.47 ± 0.048
9 | CC[C@@H](C(N)=O)N1CCCC1=O [Levetiracetam] | 12.5 ± 0.14
10 | C[N+](C)(C)CCCCCCCCCC[N+](C)(C)C [Decamethonium Bromide] | 12.47 ± 0.097
11 | O=C(O[C@H]1C[N+]2(CCCOc3ccccc3)CCC1CC2)C(O)(c1cccs1)c1cccs1 [Aclidinium Bromide] | 12.59 ± 0.061
12 | Oc1cc(Cl)ccc1Oc1ccc(Cl)cc1Cl [Triclosan] | 12.5 ± 0.31
13 | CCN(CC)CCOC(=O)C(O)(c1ccccc1)c1ccccc1 [Benactyzine hydrochloride] | 12.4 ± 0.051
14 | CC(C)=CCOc1c2occc2cc2ccc(=O)oc12 [Imperatorin] | 12.6 ± 0.14
15 | CC(=O)c1c(O)cc(C)oc1=O [Sodium dehydroacetate] | 12.3 ± 0.038
16 | CCCCCCCCCCCCCCCC[n+]1ccccc1 [Cetylpyridinium Chloride] | 11.2 ± 0.14
17 | CN(C)C(=O)Oc1cccc([N+](C)(C)C)c1 [Neostigmine Bromide] | 11.8 ± 0.15
18 | N[C@@H]1C[C@H]1c1ccccc1 [Tranylcypromine (2-PCPA) HCl] | 12.3 ± 0.32
19 | O=C(O[C@H]1C[C@H]2CC[C@@H](C1)[N+]21CCCC1)C(O)(c1ccccc1)c1ccccc1 [Trospium chloride] | 12.5 ± 0.18
20 | CC[C@@]1(O)C(=O)OCc2c1cc1n(c2=O)Cc2cc3ccccc3nc2-1 [Camptothecin] | 12.3 ± 0.14

Row | Structure (SMILES) | mean cell size
21 | CC(NC(C)(C)C)C(=O)c1cccc(Cl)c1 (stereo not given) [Amfebutamone (Bupropion) HCl] | 12.5 ± 0.13
22 | CCOC(=O)Nc1ccc(NCc2ccc(F)cc2)cc1N [Retigabine] | 12.58 ± 0.12
23 | CN1[C@@H]2CC[C@H]1C[C@@H](OC(=O)C(CO)c1ccccc1)C2 (stereo not given in full) [Atropine sulfate monohydrate] | 12.26 ± 0.093
24 | C=CCN1C[C@H](C(=O)N(CCCN(C)C)C(=O)NCC)C[C@@H]2c3cccc4[nH]cc(c34)C[C@H]21 [Cabergoline] | 12.2 ± 0.17
25 | CCN(C)C(=O)Oc1cccc([C@H](C)N(C)C)c1 [Rivastigmine] | 12.7 ± 0.17
26 | CC(=O)O[C@H]1C[C@@H]2CC[C@@H]3[C@H](CC[C@@]4(C)[C@H]3C[C@H]([N+]3(C)CCCCC3)[C@@H]4OC(C)=O)[C@@]2(C)C[C@@H]1[N+]1(C)CCCCC1 [Pancuronium dibromide] | 12.5 ± 0.19
27 | CN1[C@@H]2C[C@@H](OC(=O)[C@H](CO)c3ccccc3)C[C@H]1[C@@H]1O[C@@H]12 [Scopolamine HBr trihydrate] | 12.1 ± 0.18
28 | CN(C)C(=O)Oc1ccc[n+](C)c1 [Pyridostigmine Bromide] | 12.54 ± 0.1
29 | CCC1=C[C@H]2CN3CCc4c([nH]c5ccccc45)[C@](C(=O)OC)(C2)[C@H]13 [Catharanthine] | 12.5 ± 0.19
30 | C[C@@H]1[C@H](O)[C@@H](C)/C=C/C=C/CC/C=C/C=C/C=C/C=C/[C@H](O[C@H]2O[C@@H](C)[C@H](O)[C@@H](N)[C@H]2O)C[C@@H]2O[C@](O)(C[C@@H](O)[C@H](O)CC[C@@H](O)C[C@@H](O)C[C@@H](O)CC(=O)O[C@H]1C)C[C@H](O)[C@H]2C(=O)O [Nystatin (Fungicidin)] | 9.704 ± 0.046
31 | O=c1[nH]c2ccccc2n1CCCN1CCC(n2c(=O)[nH]c3cc(Cl)ccc32)CC1 [Domperidone] | 12.6 ± 0.23
32 | COc1ccc(C(CN(C)C)C2(O)CCCCC2)cc1 (stereo not given) [Venlafaxine] | 12.1 ± 0.091
33 | Cn1cc(C2=C(c3cn(C4CCN(Cc5ccccn5)CC4)c4ccccc34)C(=O)NC2=O)c2ccccc21 | 12.41 ± 0.12
34 | COc1ccc(C=O)cc1 [p-Anisaldehyde] | 12.3 ± 0.27
35 | CCN1C[C@]2(OC(=O)c3ccccc3NC(C)=O)CC[C@H](OC)[C@@]34[C@@H]2C[C@@H]([C@@H]13)[C@@]1(O)C[C@H](OC)[C@H]2C[C@@H]4[C@]1(O)[C@H]2OC [Lappaconitine] | 12.4 ± 0.3
36 | NCC(O)c1ccc(O)cc1 (racemic) [(+,-)-Octopamine HCl] | 12.3 ± 0.14
37 | CCOC(=O)Nc1ccc(NCc2ccc(F)cc2)cc1N [Retigabine 2HCl] | 12.5 ± 0.25
38 | CC[C@H]1[C@@H]2C[C@H]3[C@@H]4N(C)c5ccccc5[C@]45C[C@@H]([C@@H]2[C@H]5O)N3[C@@H]1O [Ajmaline] | 12.1 ± 0.16
39 | C#C[C@]1(O)C=C[C@H]2[C@@H]3CCC4=CC(=O)CC[C@@H]4[C@H]3CC[C@@]21CC [Gestodene] | 12.5 ± 0.17
40 | CC(=O)OCC1=C(C(=O)O)N2C(=O)[C@@H](N)[C@H]2SC1 [7-Aminocephalosporanic acid] | 12.28 ± 0.11
